Consider eight molecules from PubChem BioAssay (EPA / NIEHS).

Read-out in assay [1]: Intercellular Adhesion Molecule 1 (ICAM1), ICAM1 (gene 3383)
Briefly: BSK_3C_ICAM1: BioMAP Diversity Plus: 3C Assay for Intercellular Adhesion Molecule 1 (ICAM1) Biomarker Activity (AID 2283003). To be noted: primary human endothelial cells (HUVEC); actives raise or lower the signal. Put shortly: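 Chemicals are dosed onto primary human umbilical vein endothelium (3C system). After 24 h, ICAM-1 is measured by ELISA, and responses are fitted bidirectionally relative to DMSO.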

Assay [2] concerns the target human Retinoic Acid Receptor beta (RARb), RARB (gene 5915) (UniProt P10826). Briefly: ATG_RARb_TRANS: Attagene TRANS-FACTORIAL HepG2 Assay for human Retinoic Acid Receptor beta (AID 2283004; active = hit-call score of the fitted dose curve at least 0.9, where 1 is the maximum). In outline: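 HepG2, transient MRTU transfection, NR–Gal4 chimera, 24 h treatment; RT-PCR plus CE fluorescence detection of reporter mRNA; gain of signal vs DMSO.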
Assay [3] deals with Retinoic acid receptor alpha (Homo sapiens) (UniProt P10276). Briefly: ATG_RARa_TRANS: Attagene TRANS-FACTORIAL HepG2 Assay for human Retinoic Acid Receptor alpha (RARa) (AID 2283005; active = hit-call score of the fitted dose curve at least 0.9, where 1 is the maximum;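 for AC50: potency for increased reporter signal meaning RARa activation over DMSO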). In outline:
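Reporter transcripts, measured by RT-PCR with fluorescent labeling and capillary electrophoresis after 24 h dosing, reflect activity of an exogenous human RARa–GAL4 fusion in transiently transfected HepG2. Fitted for increase relative to DMSO.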

Assay [4] can be described thus: BSK_3C_Proliferation: Cell Proliferation Assessment in the BioMAP Diversity Plus: 3C Assay (AID 2283006).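 For AC50: potency may reflect either rise or fall in cell number versus DMSO.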 The note with it: primary human endothelial cells (HUVEC). Put shortly:
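Cells (human umbilical vein endothelial, sub-confluent) receive test chemical; after 48 h they are fixed in 10% trichloroacetic acid, stained with 0.1% SRB and read at 560 nm. Activity is referenced to DMSO, fitting increases and decreases.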

Assay [5] deals with Peroxisome proliferator-activated receptor gamma (Homo sapiens) (UniProt P37231). Briefly: ATG_PPARg_TRANS: Attagene TRANS-FACTORIAL HepG2 Assay for human Peroxisome Proliferator-activated Receptor-gamma (PPARg) (AID 2283007; active = hit-call score of the fitted dose curve at least 0.9, where 1 is the maximum). In outline:
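Read-out: reporter mRNA induction, detected by fluorescence after RT-PCR and capillary electrophoresis. Transiently transfected human HepG2 liver cells carrying a chimeric NR-Gal4 construct were dosed for 24 h; activity was fitted upward relative to DMSO.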

Assay [6] addresses Nuclear receptor subfamily 1 group I member 2 (Homo sapiens) (UniProt O75469). Briefly: ATG_PXR_TRANS: Attagene TRANS-FACTORIAL HepG2 Assay for human Pregnane X Receptor (PXR) (AID 2283008; active = hit-call score of the fitted dose curve at least 0.9, where 1 is the maximum). In outline: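 Transient HepG2 transfectants carrying multiplexed reporter transcription units; PXR activity read through a Gal4 chimera. 24 h exposure. RT-PCR/CE fluorescence; upward curve fit referenced to DMSO.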

Assay [7] has as its target Retinoic acid receptor RXR-alpha (Homo sapiens) (UniProt P19793). Briefly: ATG_RXRa_TRANS: Attagene TRANS-FACTORIAL HepG2 Assay for human Retinoid X Receptor alpha (RXRa) (AID 2283012; active = hit-call score of the fitted dose curve at least 0.9, where 1 is the maximum). Put shortly:
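Measures exogenous chimeric NR-GAL4 activity in transfected HepG2 liver cells after 24 h of dosing. Induced reporter mRNA was detected by RT-PCR with capillary electrophoresis, and gain of signal was analysed against DMSO.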

In assay [8] the target is human Retinoid X Receptor beta (RXRb), RXRB (gene 6257) (UniProt P28702). Briefly: ATG_RXRb_TRANS: Attagene TRANS-FACTORIAL HepG2 Assay for human Retinoid X Receptor beta (RXRb) (AID 2283013; active = hit-call score of the fitted dose curve at least 0.9, where 1 is the maximum). Put shortly: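 Chimeric receptor-Gal4 activity was assessed in transiently transfected human HepG2 cells after 24 h exposure. Transcripts from GAL4-UAS reporters were quantified by fluorescent RT-PCR and capillary electrophoresis, with DMSO as negative control and baseline.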

Read-out in assay [9]: E-selectin (Homo sapiens) (UniProt P16581)
As to the kind of experiment: BSK_3C_Eselectin: BioMAP Diversity Plus: 3C Assay for Eselectin Biomarker Activity (AID 2283015).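 For outcome: cell surface E-selectin protein quantified by ELISA 24 h after dosing.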 To be noted: primary human endothelial cells (HUVEC); actives raise or lower the signal. In outline: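 Human vascular endothelium from umbilical vein is exposed to test chemicals for 24 h. E-selectin levels are read by ELISA and compared with DMSO controls.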

Read-out in assay [10]: Interleukin-1 alpha (IL1a), IL1A (gene 3552)
Briefly: BSK_BE3C_IL1a: BioMAP Diversity Plus: BE3C Assay for Interleukin-1 alpha (IL1a) Biomarker Activity (AID 2283016). To be noted: primary human bronchial epithelial cells; actives raise or lower the signal. Put shortly:
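Signal from IL-1a ELISA, taken 24 h after chemical dosing of human bronchial epithelial cells, is compared with DMSO as baseline using bidirectional curve fitting.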

Read-out in assay [11]: Monocyte Chemoattractant Protein-1 (MCP1), CCL2 (gene 6347)
As to the kind of experiment: BSK_3C_MCP1: BioMAP Diversity Plus: 3C Assay for Monocyte Chemoattractant Protein-1 (MCP1) Biomarker Activity (AID 2283017). The note with it: primary human endothelial cells (HUVEC); actives raise or lower the signal. In outline: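 Endothelial cells from human umbilical vein are dosed with chemical, cultured 24 h, then assayed for MCP-1 by ELISA; both increases and decreases are modelled against DMSO controls.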

Read-out in assay [12]: Monocyte Chemoattractant Protein-1 (MCP1), CCL2 (gene 6347)
As to the kind of experiment: BSK_4H_MCP1: BioMAP Diversity Plus: 4H Assay for Monocyte Chemoattractant Protein-1 (MCP1) Biomarker Activity (AID 2283018). To be noted: primary human endothelial cells (HUVEC); actives raise or lower the signal. In outline:
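Endothelial cells from umbilical vein were treated with test chemical, then after 24 h MCP-1 levels were quantified by ELISA; endpoint values came from bidirectional fitting with DMSO as baseline of activity.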

Read-out in assay [13]: Human Leukocyte Antigen - DR isotype (HLADR), HLA-DRA (gene 3122)
Briefly: BSK_3C_HLADR: BioMAP Diversity Plus: 3C Assay for Human Leukocyte Antigen - DR isotype (HLADR) Biomarker Activity (AID 2283019).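 For outcome: ELISA of cell-surface HLA-DR on HUVEC 24 h after dosing.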 The note with it: primary human endothelial cells (HUVEC); actives raise or lower the signal. In outline: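 Endothelial cells from human umbilical vein are treated with test chemical; after 24 h, HLA-DR levels are measured by ELISA. Data are fitted in both directions using DMSO as the baseline.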

Assay [14] addresses human Vitamin D Receptor (VDR), VDR (gene 7421) (UniProt P11473). Briefly: ATG_VDR_TRANS: Attagene TRANS-FACTORIAL HepG2 Assay for human Vitamin D Receptor (VDR) (AID 2283022; active = hit-call score of the fitted dose curve at least 0.9, where 1 is the maximum). In outline:
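Fluorescence of labelled reporter cDNA fragments, resolved by capillary electrophoresis, gives mRNA induction after 24 h treatment of HepG2 cells carrying transfected Gal4-fusion reporter units. Activity is fitted in the positive direction with DMSO as baseline.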

Assay [15] addresses human Thyroid Receptor alpha (THRa1), THRA (gene 7067) (UniProt P10827). As to the kind of experiment: ATG_THRa1_TRANS: Attagene TRANS-FACTORIAL HepG2 Assay for human Thyroid Receptor alpha (THRa1) (AID 2283014; active = hit-call score of the fitted dose curve at least 0.9, where 1 is the maximum). Put shortly:
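First, HepG2 cells receive multiple GAL4-UAS reporter units and the chimeric receptor. They are then dosed for 24 h, after which RNA is reverse-transcribed, amplified, labelled, HpaI-cut and sized by capillary electrophoresis; gain relative to DMSO is scored.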

Read-out in assay [16]: Interleukin-8 (IL8), CXCL8 (gene 3576)
Briefly: BSK_3C_IL8: BioMAP Diversity Plus: 3C Assay for Interleukin-8 (IL8) Biomarker Activity (AID 2283020). To be noted: primary human endothelial cells (HUVEC); actives raise or lower the signal. In outline: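 Endothelial primary cells of human umbilical vein origin are dosed with chemical; after 24 h the IL-8 biomarker is measured by ELISA, and concentration–response is fitted in both directions versus DMSO.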

Assay [17] has as its target human Peroxisome Proliferator-activated Receptor delta (PPARd), PPARD (gene 5467) (UniProt Q03181). As to the kind of experiment: ATG_PPARd_TRANS: Attagene TRANS-FACTORIAL HepG2 Assay for human Peroxisome Proliferator-activated Receptor delta (PPARd) (AID 2283002; active = hit-call score of the fitted dose curve at least 0.9, where 1 is the maximum). Put shortly: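 Transient HepG2 transfection (multiple GAL4-UAS RTUs, chimeric receptor-Gal4); 24 h dosing; total RNA → oligo(dT) RT → PCR → 6-FAM primer extension → HpaI cut → CE. Positive direction vs DMSO.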

Read-out in assay [18]: Monokine induced gamma interferon (MIG), CXCL9 (gene 4283)
As to the kind of experiment: BSK_3C_MIG: BioMAP Diversity Plus: 3C Assay for Monokine induced gamma interferon (MIG) Biomarker Activity (AID 2283021). The note with it: primary human endothelial cells (HUVEC); actives raise or lower the signal. Put shortly: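 Endothelial primary cells (human umbilical vein) are dosed with test chemical in the 3C system. MIG levels are measured by ELISA at 24 h and fitted in both directions relative to DMSO.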

The target in assay [19] is human Peroxisome Proliferator-activated Receptor alpha (PPARa), PPARA (gene 5465) (UniProt Q07869). Briefly: ATG_PPARa_TRANS: Attagene TRANS-FACTORIAL HepG2 Assay for human Peroxisome Proliferator-activated Receptor alpha (PPARa) (AID 2283001; active = hit-call score of the fitted dose curve at least 0.9, where 1 is the maximum). In outline: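 Reporter transcripts quantified by RT-PCR plus capillary electrophoresis after 24 h treatment, fitted upward relative to DMSO. Cells: human HepG2 transiently carrying multiple GAL4-UAS reporter units driven by NR-Gal4 chimeras.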

Assay [20] has as its target human RAR-related Orphan Receptor beta (RORb), RORB (gene 6096) (UniProt Q92753). Briefly: ATG_RORb_TRANS: Attagene TRANS-FACTORIAL HepG2 Assay for human RAR-related Orphan Receptor beta (RORb) (AID 2283010; active = hit-call score of the fitted dose curve at least 0.9, where 1 is the maximum). Put shortly: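 Transfect HepG2 with multiple GAL4-UAS reporter transcription units; dose chemicals for 24 h; isolate RNA, reverse-transcribe and PCR-amplify reporter sequences; label, digest and resolve fragments by capillary electrophoresis; fit increases relative to DMSO.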

Several values for one entry are separate records, joined by “and”; a condition that tells them apart may be missing. Equal values may be shown once. Records with an inconclusive call do not appear. Some structures have more than one record in an assay (separate samples or runs), and their calls can disagree. Activity calls are given as the source filed them. Rule for the calls, unless noted: active = hit-call score of the fitted dose curve at least 0.9, where 1 is the maximum; inactive = score below 0.9.

Chain of E-selectin (Homo sapiens) (P16581 whole entry, looked up): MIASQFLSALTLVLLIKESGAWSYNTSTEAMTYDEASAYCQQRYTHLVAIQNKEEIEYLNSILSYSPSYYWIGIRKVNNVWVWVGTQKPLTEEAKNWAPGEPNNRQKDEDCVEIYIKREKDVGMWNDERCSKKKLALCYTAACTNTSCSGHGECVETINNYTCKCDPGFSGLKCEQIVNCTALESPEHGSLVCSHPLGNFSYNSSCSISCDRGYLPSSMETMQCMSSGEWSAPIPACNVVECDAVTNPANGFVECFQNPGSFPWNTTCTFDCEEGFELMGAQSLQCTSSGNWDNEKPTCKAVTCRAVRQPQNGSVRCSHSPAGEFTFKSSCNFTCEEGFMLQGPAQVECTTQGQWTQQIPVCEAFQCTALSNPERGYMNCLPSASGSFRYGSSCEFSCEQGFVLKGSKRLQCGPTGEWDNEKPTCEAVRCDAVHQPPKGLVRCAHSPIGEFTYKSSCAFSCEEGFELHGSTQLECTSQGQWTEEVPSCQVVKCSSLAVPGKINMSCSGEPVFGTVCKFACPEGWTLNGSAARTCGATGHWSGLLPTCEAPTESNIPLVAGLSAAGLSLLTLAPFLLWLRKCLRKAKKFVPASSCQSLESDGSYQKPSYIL
Chain of human Thyroid Receptor alpha (THRa1), THRA (gene 7067) (P10827 whole entry, looked up, the tested form may be a part): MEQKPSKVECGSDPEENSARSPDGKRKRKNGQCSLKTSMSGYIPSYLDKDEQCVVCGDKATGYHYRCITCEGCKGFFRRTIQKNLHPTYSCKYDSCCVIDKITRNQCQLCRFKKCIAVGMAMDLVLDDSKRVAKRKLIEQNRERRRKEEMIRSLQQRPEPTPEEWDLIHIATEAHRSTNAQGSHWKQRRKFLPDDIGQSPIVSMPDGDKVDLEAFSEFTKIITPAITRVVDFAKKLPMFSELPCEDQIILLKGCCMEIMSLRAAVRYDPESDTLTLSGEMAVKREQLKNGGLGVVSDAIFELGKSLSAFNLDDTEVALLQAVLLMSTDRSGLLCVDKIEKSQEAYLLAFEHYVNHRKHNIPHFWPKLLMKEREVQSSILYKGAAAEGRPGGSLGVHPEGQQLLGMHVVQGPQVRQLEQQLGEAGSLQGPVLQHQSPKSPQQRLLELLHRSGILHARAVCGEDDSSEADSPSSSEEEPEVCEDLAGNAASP
Chain of human Retinoid X Receptor beta (RXRb), RXRB (gene 6257) (P28702 whole entry, looked up, the tested form may be a part): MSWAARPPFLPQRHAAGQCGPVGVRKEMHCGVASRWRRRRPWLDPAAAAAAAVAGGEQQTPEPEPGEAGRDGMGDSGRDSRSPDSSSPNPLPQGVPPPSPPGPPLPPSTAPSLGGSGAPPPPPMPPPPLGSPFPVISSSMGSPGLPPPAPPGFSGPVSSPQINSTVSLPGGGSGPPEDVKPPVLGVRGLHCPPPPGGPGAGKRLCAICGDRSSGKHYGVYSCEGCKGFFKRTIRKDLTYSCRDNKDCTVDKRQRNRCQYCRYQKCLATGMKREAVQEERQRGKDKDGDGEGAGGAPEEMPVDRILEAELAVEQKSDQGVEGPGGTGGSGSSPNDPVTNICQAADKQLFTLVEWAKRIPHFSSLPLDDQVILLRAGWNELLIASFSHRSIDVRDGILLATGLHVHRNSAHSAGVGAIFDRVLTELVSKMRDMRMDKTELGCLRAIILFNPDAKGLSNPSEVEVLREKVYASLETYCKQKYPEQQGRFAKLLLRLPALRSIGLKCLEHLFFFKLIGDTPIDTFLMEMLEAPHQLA
Chain of Retinoic acid receptor RXR-alpha (Homo sapiens) (P19793 whole entry, looked up, the tested form may be a part): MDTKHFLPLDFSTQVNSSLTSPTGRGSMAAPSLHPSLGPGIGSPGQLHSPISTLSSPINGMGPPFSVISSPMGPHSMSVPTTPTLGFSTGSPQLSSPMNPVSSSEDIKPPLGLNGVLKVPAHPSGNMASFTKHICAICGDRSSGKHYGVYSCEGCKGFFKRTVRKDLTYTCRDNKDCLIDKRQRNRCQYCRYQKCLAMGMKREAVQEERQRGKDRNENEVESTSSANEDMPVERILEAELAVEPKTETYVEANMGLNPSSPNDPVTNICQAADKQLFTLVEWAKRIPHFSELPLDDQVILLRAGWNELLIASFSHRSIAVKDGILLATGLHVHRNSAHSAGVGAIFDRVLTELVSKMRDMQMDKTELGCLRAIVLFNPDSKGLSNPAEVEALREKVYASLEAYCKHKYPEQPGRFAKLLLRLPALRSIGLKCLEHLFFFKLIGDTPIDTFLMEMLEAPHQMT
Chain of human Peroxisome Proliferator-activated Receptor delta (PPARd), PPARD (gene 5467) (Q03181 whole entry, looked up, the tested form may be a part): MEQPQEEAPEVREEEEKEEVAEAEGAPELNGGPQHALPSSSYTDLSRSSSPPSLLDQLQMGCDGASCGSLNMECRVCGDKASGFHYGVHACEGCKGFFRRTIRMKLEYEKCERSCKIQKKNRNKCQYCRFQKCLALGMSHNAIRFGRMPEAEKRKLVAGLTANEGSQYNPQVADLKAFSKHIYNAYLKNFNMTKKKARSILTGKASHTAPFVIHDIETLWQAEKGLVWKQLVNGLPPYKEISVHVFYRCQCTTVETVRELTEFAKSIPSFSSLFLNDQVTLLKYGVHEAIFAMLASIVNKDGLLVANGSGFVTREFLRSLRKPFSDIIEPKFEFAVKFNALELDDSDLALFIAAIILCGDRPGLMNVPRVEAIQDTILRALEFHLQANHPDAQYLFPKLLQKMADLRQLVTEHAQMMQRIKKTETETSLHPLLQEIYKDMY
Chain of Retinoic acid receptor alpha (Homo sapiens) (P10276 whole entry, looked up, the tested form may be a part): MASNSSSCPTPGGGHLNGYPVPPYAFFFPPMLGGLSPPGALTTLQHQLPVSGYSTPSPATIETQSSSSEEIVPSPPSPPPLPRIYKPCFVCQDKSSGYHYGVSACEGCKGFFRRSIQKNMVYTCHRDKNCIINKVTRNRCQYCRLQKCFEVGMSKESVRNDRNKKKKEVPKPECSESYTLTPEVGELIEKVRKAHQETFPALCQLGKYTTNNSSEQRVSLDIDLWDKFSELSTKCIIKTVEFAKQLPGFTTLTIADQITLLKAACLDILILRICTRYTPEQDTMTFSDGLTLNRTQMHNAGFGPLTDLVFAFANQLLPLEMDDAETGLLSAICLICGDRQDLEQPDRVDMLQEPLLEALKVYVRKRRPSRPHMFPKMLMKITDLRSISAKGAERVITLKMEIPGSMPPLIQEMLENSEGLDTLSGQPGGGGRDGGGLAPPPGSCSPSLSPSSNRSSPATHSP
Chain of human Retinoic Acid Receptor beta (RARb), RARB (gene 5915) (P10826 whole entry, looked up, the tested form may be a part): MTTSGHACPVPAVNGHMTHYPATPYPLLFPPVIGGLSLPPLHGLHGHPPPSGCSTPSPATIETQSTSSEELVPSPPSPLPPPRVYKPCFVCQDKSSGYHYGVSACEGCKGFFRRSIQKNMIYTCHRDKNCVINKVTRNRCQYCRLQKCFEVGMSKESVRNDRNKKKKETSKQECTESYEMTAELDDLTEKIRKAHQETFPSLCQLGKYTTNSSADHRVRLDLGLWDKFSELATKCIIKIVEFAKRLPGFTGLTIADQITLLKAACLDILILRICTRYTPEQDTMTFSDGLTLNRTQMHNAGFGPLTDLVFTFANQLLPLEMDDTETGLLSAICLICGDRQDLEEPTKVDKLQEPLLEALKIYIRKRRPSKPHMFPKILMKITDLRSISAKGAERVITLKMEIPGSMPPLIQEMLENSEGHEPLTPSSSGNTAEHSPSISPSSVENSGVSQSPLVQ
Chain of Nuclear receptor subfamily 1 group I member 2 (Homo sapiens) (O75469 whole entry, looked up, the tested form may be a part): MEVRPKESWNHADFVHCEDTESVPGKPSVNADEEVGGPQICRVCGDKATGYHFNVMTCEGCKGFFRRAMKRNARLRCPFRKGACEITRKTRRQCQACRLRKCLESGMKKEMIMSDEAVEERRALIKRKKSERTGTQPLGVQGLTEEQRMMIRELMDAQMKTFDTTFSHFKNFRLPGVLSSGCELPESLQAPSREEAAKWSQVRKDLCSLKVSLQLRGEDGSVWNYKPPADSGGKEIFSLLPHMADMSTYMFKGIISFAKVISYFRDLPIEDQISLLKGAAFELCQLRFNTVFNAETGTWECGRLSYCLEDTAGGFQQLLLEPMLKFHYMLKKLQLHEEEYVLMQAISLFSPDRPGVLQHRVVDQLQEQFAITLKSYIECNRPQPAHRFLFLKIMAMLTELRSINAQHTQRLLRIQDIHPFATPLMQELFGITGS
Chain of Peroxisome proliferator-activated receptor gamma (Homo sapiens) (P37231 whole entry, looked up, the tested form may be a part): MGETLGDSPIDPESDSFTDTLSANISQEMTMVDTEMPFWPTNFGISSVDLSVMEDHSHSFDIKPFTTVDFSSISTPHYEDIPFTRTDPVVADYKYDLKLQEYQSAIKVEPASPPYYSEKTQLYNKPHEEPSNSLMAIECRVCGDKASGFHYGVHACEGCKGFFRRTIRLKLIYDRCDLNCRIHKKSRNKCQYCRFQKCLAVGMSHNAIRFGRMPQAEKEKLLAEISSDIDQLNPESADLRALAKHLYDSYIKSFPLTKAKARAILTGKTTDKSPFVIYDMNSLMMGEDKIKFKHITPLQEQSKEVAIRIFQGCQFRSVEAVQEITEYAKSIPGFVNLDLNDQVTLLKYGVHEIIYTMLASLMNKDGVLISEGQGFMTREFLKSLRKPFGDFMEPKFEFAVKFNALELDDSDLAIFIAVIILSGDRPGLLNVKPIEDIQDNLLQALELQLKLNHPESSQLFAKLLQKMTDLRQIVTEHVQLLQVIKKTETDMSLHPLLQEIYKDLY
Chain of human Vitamin D Receptor (VDR), VDR (gene 7421) (P11473 whole entry, looked up, the tested form may be a part): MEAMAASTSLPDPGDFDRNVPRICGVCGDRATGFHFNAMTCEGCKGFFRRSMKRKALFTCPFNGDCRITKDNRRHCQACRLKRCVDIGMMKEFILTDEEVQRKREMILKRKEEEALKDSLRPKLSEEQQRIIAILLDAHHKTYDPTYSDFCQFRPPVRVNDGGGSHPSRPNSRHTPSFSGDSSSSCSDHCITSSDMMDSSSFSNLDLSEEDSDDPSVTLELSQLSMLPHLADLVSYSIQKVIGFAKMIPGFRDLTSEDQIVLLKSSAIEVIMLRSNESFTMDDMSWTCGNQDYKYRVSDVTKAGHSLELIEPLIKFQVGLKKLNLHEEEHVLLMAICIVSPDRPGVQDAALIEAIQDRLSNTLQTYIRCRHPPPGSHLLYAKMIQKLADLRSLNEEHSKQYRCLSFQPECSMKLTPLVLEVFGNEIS

Usually AC50 stands for the concentration giving half of the maximal activity seen. As to `CC[C@@H]1C[C@H](N(Cc2cc(C(F)(F)F)cc(C(F)(F)F)c2)C(C)=O)c2cc(C(F)(F)F)ccc2N1C(=O)OC(C)C`, the result in [1], in [2], in [4], in assay [5], in assay [7] and in assay [8] was inactive. The result in assay [9], in [10], in [11], in assay [12], in assay [13] and in [14] was inactive. For the same molecule, the AC50 in assay [3] was 1.1 µM (active); in assay [6], 118 nM (active).
For `CN(C)c1ccc(C(=C2C=CC(=[N+](C)C)C=C2)c2ccc(N(C)C)cc2)cc1`, the AC50 in assay [1] was 10.3 µM (active); in assay [4], 2.42 µM (active); in assay [5] it was 16.8 µM (active); in assay [9], 0.815 µM (active); in assay [10], 2.36 µM (active); in assay [11], 0.798 µM (active). Further, the AC50 in assay [12] was 0.66 µM (active); in [13], 0.344 µM (active); in assay [16], 5.53 µM (active). In addition, the outcome in assay [2], in assay [7] and in assay [15] was inactive.
Turning to `COc1cccc([C@H](O)C2CCN(CCc3ccc(F)cc3)CC2)c1OC`, the molecule was classed as inactive in [17], in assay [1], in assay [4], in assay [6], in assay [7] and in assay [9]. Further, the result in [10], in assay [11], in assay [12], in assay [13], in assay [16] and in [18] was inactive. The molecule was classed as inactive in assay [14].
On to `O=c1ccc2ccccc2o1`, for which the outcome in assay [1], in assay [3], in assay [4], in assay [9], in assay [10] and in assay [11] was inactive. In addition, the outcome in [12], in assay [13] and in assay [18] was inactive.
As for `O=C(OCCCCCCOC(=O)c1ccccc1)c1ccccc1`, the molecule was called inactive in [17], in assay [1], in [2], in [6], in assay [8] and in assay [15]. Moreover, the result in assay [9], in assay [10], in assay [11], in assay [12], in [13] and in assay [16] was inactive. The molecule was classed as inactive in [14]. Besides, the AC50 in [4] was 20.7 µM (active).
`O=C1O[C@H]([C@@H](O)CO)C(O)=C1O`: the outcome in assay [17], in assay [1], in [4], in assay [5], in [7] and in assay [8] was inactive. For the same molecule, the molecule was called inactive in assay [15], in assay [9], in [10], in assay [11], in [12] and in assay [13]. The outcome in assay [18] was inactive. Further, the values for the AC50 in assay [7] and in assay [8] were 26.6 µM (active) and 35.9 µM (active), respectively.
As to `CC(C)(c1cc(Br)c(O)c(Br)c1)c1cc(Br)c(O)c(Br)c1`, the AC50 in assay [1] was 36 µM (active); in [4], 28 µM (active); in assay [6] it was 6.78 µM (active) and 10.5 µM (active); in assay [9], 29 µM (active); in assay [10], 5.72 µM (active); in [11], 29.9 µM (active). The AC50 was 26.6 µM (active) in assay [12], 27.2 µM (active) in [13] and 31.8 µM (active) in assay [16]. Besides, the call in assay [2], in assay [3], in assay [7], in [8], in [15] and in assay [14] was inactive.
As for `O=c1[nH]sc2ccccc12`, the molecule was called inactive in [19], in assay [5], in assay [20], in assay [8], in [15] and in [14]. Further, the AC50 in [1] is 18.2 µM (active); in assay [4] it was 1.55 µM (active); in assay [9], 13.5 µM (active); in assay [10], 27.7 µM (active); in [11], 11.7 µM (active); in assay [12] it was 11.6 µM (active). For the same molecule, the AC50 in assay [13] is 5.39 µM (active).
